The results in this text go back to the OligoGym collection.
Note: reference of the scale not given here.

One experiment has as its target ARF4. Description: pooled miR-30 sensor sort-seq; sequence = guide strand. Particulars: shRNA.
TACCACAAAAATAAGACCCTGG yielded a sensor-assay potency score (higher = more potent) of 0.855. Still for that read-out and setting: the result for TACAGAATGGTTGTCTTGCCAG reads -0.56; that for TAATTCTATCTTGACCACCAAC, -1.26.

For TTATCAAACATGTCCTTGGTTA, the sensor-assay potency score (higher = more potent) was -0.479. The same measure, in the same setting: next, TTCTATCTTGACCACCAACATC: -1.78.

The target in a further experiment is ARHGAP18. The experiment is described as above. The following applies: shRNA.
Consider ATTTGTACTCTTATCTTGCTTT, for which the sensor-assay potency score (higher = more potent) is 0.153. TTGGTTTACAATAAACTTGGGA returned a sensor-assay potency score (higher = more potent) of 0.294. The same measure, in the same setting: the result for TTCTCCTTTCTTGAGAGTCTGG reads -0.587; that for TTCTATCCAATAGTCTTCCATA, -1.16.

In turn, TTTGCTTCTAGTTCTTGGCAAA gave a sensor-assay potency score (higher = more potent) of -1.24. Consider TAAAAACACAATGCTTTCCTGT, for which the sensor-assay potency score (higher = more potent) amounted to 0.106. Turning to TTTGACAACAACCACCTCTTGA, the sensor-assay potency score (higher = more potent) is 0.34. Same read-out and setting: the result for TTTCTTTTGATTCTCTCTGTTG reads -0.646. The same measure, in the same setting: next, TTGCACTCGAATCACTCCCTGA: -0.442; TTATTTACACTCTTGACTCAGC: -0.0105. On the same count and under the same terms, the result for TTCTCCATAACTTTGATGGTGG reads -0.384; that for TTTATTTACACTCTTGACTCAG, 0.18.

For the next experiment, the target named is ARHGAP21. Described as above. Particulars: shRNA.
With TTAAACTATCTAATCTTTCTTG, the sensor-assay potency score (higher = more potent) turned out to be 0.206. Still for that read-out and setting: the result for TTATTTTTTGAGACCTCGCAGG reads -0.693. Same read-out and setting: the result for TAAACTATCTAATCTTTCTTGT reads 0.258. On the same count and under the same terms, next, TAAACTGCGACACAGATCCCAC: -0.61; TAGACTTCCACTATCTGACTTG: 0.173.

Turning to TTTAGTATCATTGTGACACTGT, the sensor-assay potency score (higher = more potent) amounted to 0.875.

For TTGTTGAGTCACTAGTAGCTGA, the sensor-assay potency score (higher = more potent) was -0.152. TTCTATTGGATAACAAATCTAC: the sensor-assay potency score (higher = more potent) is -0.588. With TATCTGACTTGAATCTAGCTGA, the sensor-assay potency score (higher = more potent) stood at 0.41. On the same count and under the same terms, the result for TTTCATTGCAAACACACACTGC reads -0.187; that for TAAATCTGAAGTACCAGCGTTT, 0.202; that for TTGTATATCAATATCAGCCATT, -0.872.

The target in a further experiment is ARHGAP30. The experiment is described as above. The following applies: shRNA.
TGCACAGCTCTTTAGCACCTGG returned a sensor-assay potency score (higher = more potent) of -0.978. The same measure, in the same setting: next, TTGTTGGATTTATCCTCCCTGT: -0.894.

For TCTTGCTACACATTGCACTGGG, the sensor-assay potency score (higher = more potent) was found to be 0.852.

Consider TTGACCTTCACTAGAGTGGGAC, for which the sensor-assay potency score (higher = more potent) was -0.00464. The sequence TTATTCTGAGACATTGACCTTC returned a sensor-assay potency score (higher = more potent) of 0.266. On the same count and under the same terms, the result for TAGAGTTGGGCACTACAGCTGC reads -0.34. The sequence TTTGGCACAGTCAACCTCCAGG had a sensor-assay potency score (higher = more potent) of -0.36. TTAATCTGGATTTAAAAGGGAC showed a sensor-assay potency score (higher = more potent) of -0.482. On the same count and under the same terms, next, AAGAGGATCGAGAAGCTCGGGA: -0.319; TTGTGTCGGAGACAAGTTCAGG: -1.32; TGAATCTTGCTACACATTGCAC: -1.12.
